Compound activity from PubChem.
In the library only some 1.1% were active in any assay of this set; here they are far more common.
NFkB transloc pot = enhancers of NFkB p65 translocation in HUVEC – imaging, IL-1B stimulus, high-content imaging, primary screen; 0.3% of 94,000 active; AID 819, 2007; HUVEC IL-1B NFkB p65 nuclear translocation imaging; activation, % at 2 µM;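 active means activation above 40%, about the mean plus 3 SD, also judged a hit on visual image review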;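 further: percent activation is computed from the nuclear over cytoplasmic p65 intensity ratio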
EphB4 ephrin blk = EphB4-ephrin-B2 interaction antagonists, primary screen, biochemical, TNYL-RAW peptide probe, fluorescence polarization; 0.15% of 97,000 active; AID 720, 2007; Ephrin type-B receptor 4 (Homo sapiens), P54760; inhibition, % at 7 µM; EphB4 LBD / TNYL-RAW-Alexa532 peptide;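 active means inhibition above the screen-wide mean inhibition plus 3 SD, cut at about 15% in these data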;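 further: 0% = DMSO wells and 100% = excess unlabeled TNYL-RAW peptide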
Target sequence (P54760 whole entry, looked up, the tested form may be a part): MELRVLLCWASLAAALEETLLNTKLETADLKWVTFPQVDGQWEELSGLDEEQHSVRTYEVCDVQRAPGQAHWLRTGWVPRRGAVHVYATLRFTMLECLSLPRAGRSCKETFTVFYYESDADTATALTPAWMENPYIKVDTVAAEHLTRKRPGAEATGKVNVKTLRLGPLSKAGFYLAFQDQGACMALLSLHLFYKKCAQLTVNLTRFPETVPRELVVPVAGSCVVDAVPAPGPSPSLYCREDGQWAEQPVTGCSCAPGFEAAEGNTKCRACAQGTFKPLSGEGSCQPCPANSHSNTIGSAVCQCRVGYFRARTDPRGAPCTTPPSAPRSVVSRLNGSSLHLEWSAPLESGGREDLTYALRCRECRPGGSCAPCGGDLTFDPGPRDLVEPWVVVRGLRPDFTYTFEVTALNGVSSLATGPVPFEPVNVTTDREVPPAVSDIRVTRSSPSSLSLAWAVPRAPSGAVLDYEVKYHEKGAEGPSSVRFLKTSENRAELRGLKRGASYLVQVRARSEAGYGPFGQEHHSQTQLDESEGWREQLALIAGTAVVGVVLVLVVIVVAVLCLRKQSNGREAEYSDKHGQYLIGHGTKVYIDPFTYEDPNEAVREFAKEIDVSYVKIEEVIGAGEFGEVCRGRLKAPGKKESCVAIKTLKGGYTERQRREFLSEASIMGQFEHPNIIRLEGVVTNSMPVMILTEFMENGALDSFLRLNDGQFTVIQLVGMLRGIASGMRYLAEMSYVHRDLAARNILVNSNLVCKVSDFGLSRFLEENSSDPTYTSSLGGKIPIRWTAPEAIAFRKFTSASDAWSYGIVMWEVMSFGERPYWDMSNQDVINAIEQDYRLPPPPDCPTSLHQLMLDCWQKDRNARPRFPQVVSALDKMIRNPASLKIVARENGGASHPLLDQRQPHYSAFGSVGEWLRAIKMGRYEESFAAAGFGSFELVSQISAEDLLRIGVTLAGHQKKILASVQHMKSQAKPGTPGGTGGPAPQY
IL1B NFkB inh = inhibitors of IL-1B driven NFkB p65 nuclear import, primary screen, imaging, HUVEC, IL-1B stimulus, high-content imaging; HUVEC IL-1B NFkB p65 nuclear translocation imaging; 0.43% of 94,000 active; inhibition, % at 2 µM;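 active means inhibition above about 30% together with a positive call from visual inspection of the well image, limit read from the data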;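 further: nuclear over cytoplasmic p65 intensity ratio measured by imaging; 0% = IL-1B stimulated DMSO wells and 100% = unstimulated DMSO wells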
IL1B cytotox = cytotoxicity in IL-1B stimulated HUVEC, primary screen, cytotoxicity control for IL-1B NFkB translocation project, imaging, Hoechst nuclear count, IL-1B stimulus; AID 845, 2007; 0.41% of 94,000 active; HUVEC cell count loss; cell count reduction, % at 2 µM;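 active means cell count reduction more than 3 SD above the screen-wide mean, cut at about 70% in these data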;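 further: normalized per plate to untreated control cells as the no-loss baseline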
Candida biofilm = clotrimazole potentiators killing Candida biofilms, primary screen, with clotrimazole, Alamar Blue; C. albicans biofilm + clotrimazole; inhibition, % at 6 µM; 0.14% of 85,000 active;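 active means inhibition above 20%; inactive means inhibition below 20%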;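 further: preformed 24 hr biofilms exposed to compound for 48 hr; 0% = biofilm without compound and 100% = blank killed by clotrimazole plus chlorhexidine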
The depositor's hits bear a star; . = no result given; [ ] = another dose, or the depositor's remark.

SMILES	NFkB transloc pot	EphB4 ephrin blk	IL1B NFkB inh	IL1B cytotox	Candida biofilm
Cc1ccc(S(=O)(=O)NCC(=O)N(CC(=O)NCC2CCCO2)Cc2ccccc2)cc1 (stereo not given)	19.6	-4.1	-19.6	0.5	20.2*
CN(c1ccc(Cl)cc1)c1cc(=O)n(C)c2ccccc12	8.2	120.3*[fluorescence artefact?]	-8.2	1.2	2.2
O=C(COc1ccccc1)Nc1ccccc1N1CCN(c2ccccc2)CC1	41.8*	1.7	-41.8	0.0	.
COc1ccc(CNC(=O)Cn2nc(C(F)(F)F)c3c2CCC3)cc1	-34.6	-3.2	34.6*	94.1*	3.9
N#CCCn1c(C2CCCCC2)nc2ccccc21	17.4	-4.3	-17.4	-21.1	13.5
CC1(C)Cc2c(cnn2-c2ccccc2)C(=O)/C1=N\NC(=O)c1ccncc1	13.5	-5.4	-13.5	-39.2	8.8
O=C(c1c[nH]c2ccc(S(=O)(=O)N3CCC4(CC3)OCCO4)cc2c1=O)N1CCOCC1	1.5	16.9*	-1.5	8.8	5.1
Cc1ccc(OC(=O)c2ccc(N3CCOCC3)c([N+](=O)[O-])c2)cc1	-8.3	8.3	8.3	42.1	.
Cc1cccc(N(C)S(=O)(=O)c2ccc3[nH]c(=O)c(=O)[nH]c3c2)c1	-8.7	3.1	8.7	73.3*	5.8
O=C(c1ccc(Cl)c(S(=O)(=O)NCc2ccco2)c1)N1CCN(c2ccc(F)cc2)CC1	-35.6	-0.9	35.6*	-6.1	1.7
COC(=O)c1ccccc1Sc1c(/C=N/OC(=O)c2ccccc2)c(C(F)(F)F)nn1C	-44.5	2.9	44.5*	30.4	-3.4
COc1cccc(CN2CCNC(=O)C2CC(=O)O)c1OC (stereo not given)	-14.3	10.7	14.3	14.0	10.9
O=C(Nc1ccccc1)c1ccn[nH]1	-31.4	6.0	31.4*	19.4	7.0
Cc1ccc(-c2cc(NC(=O)CCl)n(-c3ccccc3)n2)cc1	8.6	7.9	-8.6	-70.6	-1.9
O=C(c1ccccc1Oc1nnnn1-c1ccccc1)N1CCOCC1	-12.3	7.1	12.3	-7.5	9.5
O=C(CCCCn1c(=O)[nH]c2ccsc2c1=O)NCc1ccc2c(c1)OCO2	-64.0	-0.6	64.0*	33.3	6.8
O=C(CSc1nnc(Cn2nnc(-c3ccccc3)n2)n1-c1ccccc1)Nc1ccc(F)cc1	-98.6	-5.5	98.6*	89.5*	9.2
CSc1cccc(NC(=O)CN(c2cccc(C)c2)S(C)(=O)=O)c1	19.6	0.1	-19.6	-4.1	-2.0
Nc1ncnc2nc(SCc3ccc(Cl)cc3Cl)[nH]c12	-2.8	1.8	2.8	2.8	.
Cc1ccccc1CN1CCNC(=O)C1CC(=O)O (stereo not given)	.	.	.	.	28.3*
C=CCn1c(SCC(=O)NC2CCCCC2)nnc1C(C)NC(=O)c1cccs1 (stereo not given)	13.0	3.9	-13.0	-54.4	7.1
Cc1cc(/C=N/Nc2ccc([N+](=O)[O-])cn2)c(C)n1-c1ccccc1	9.6	0.3	-9.6	10.5	25.3*
C/C(=N\Nc1cc(Cl)nc(C)n1)c1ccc(C)cc1	-0.7	6.4	0.7	4.1	.
Cc1cc(C)nc(N2CCC(C(=O)NCc3ccccc3)CC2)n1	37.4	-0.3	-37.4	-15.8	-0.6
NC(=O)C1CCN(C(=O)OCc2ccccc2)CC1	16.8	0.2	-16.8	14.4	.
SMILES	NFkB transloc pot	EphB4 ephrin blk	IL1B NFkB inh	IL1B cytotox	Candida biofilm
Clc1ccc(/C=N/Nc2nc(Cl)nc3ccccc23)cc1	3.9	-4.7	-3.9	-9.5	.
Nn1cc(-c2ccccc2)nc1SCC(=O)NCCN1C(=O)CSC1=O	-3.9	-1.7	3.9	-42.5	3.5
COc1ccc(C2C3=C(CC(C)(C)CC3=O)Nc3c2c(=O)[nH]c(=O)n3Cc2ccccc2)cc1 (stereo not given)	101.7*	-6.8	-101.7	2.2	2.3
CC(C)CNc1nc(=S)nc(N(C)C)[nH]1	-37.2	-1.8	37.2*	20.6	.
C=CCn1c(SCC(=O)c2ccc(OC)cc2)nnc1C(C)NC(=O)c1cccs1 (stereo not given)	-48.8	2.2	48.8*	94.4*	-9.5
CC1(C)Cc2c(cnn2-c2ccccc2)-c2c1c1ccccc1n2CC(O)CCl (stereo not given)	-13.1	-3.7	13.1	90.9*	1.0
Cn1c(Cn2c(=O)sc3ccccc32)nnc1SCC(=O)NC1CCCC1	.	.	.	.	8.8
COc1ccc2nc(NC(=S)N(C)C)sc2c1	5.6	8.3	-5.6	6.6	-0.5
Brc1ccccc1-c1nnc2sc(Cc3ccccc3)nn12	59.1*	1.7	-59.1	-20.2	9.6
Cc1ccc2cc(C)c3nnc(SCC(=O)Nc4nc5c(s4)CCCC5)n3c2c1	1.4	3.2	-1.4	-17.0	.
Cn1c(Cn2c(=O)sc3ccccc32)nnc1SCC(=O)NC1CCCCC1	.	.	.	.	20.6*
Fc1ccc(-n2[nH]nnc2=S)cc1N1CCCC1	-9.5	2.7	9.5	10.1	5.8
CCN1C(=O)CSC1=NC12CC3CC(CC(C3)C1)C2	-1.2	-0.1	1.2	-6.9	6.3
COc1cc(/C=N/NC(=O)CCc2ccccc2)ccc1O	-3.9	0.2	3.9	37.2	.
O=C(Cn1cc2c(n1)CCCCC2)NCc1ccccn1	-6.9	.	6.9	-5.0	-4.6
Cc1sc(NC(=O)c2ccccc2)c(C(=O)NCCN(C)C)c1C	6.6	-11.6	-6.6	5.6	.
COC(=O)C(O)(CC(=O)Nc1ccc(Cl)cc1F)C(F)(F)F (stereo not given)	-31.9	-1.4	31.9*	29.5	5.5
Cn1c(N)c(C(=O)COC(=O)CCCc2c[nH]c3ccccc23)c(=O)n(C)c1=O	-1.6	0.3	1.6	-6.6	3.4
COc1cccc(-c2nc(CS(=O)(=O)CC(=O)NCCCOC(C)C)c(C)o2)c1	-11.5	3.3	11.5	94.8*	0.9
Nc1nc(SCc2ccccc2Cl)ns1	23.9	8.8	-23.9	-82.9	-2.1
COc1ccc(OCC(=O)N/N=C2\CCc3ccccc32)cc1	-53.1	-4.8	53.1*	3.0	5.5
Cc1cc(C)nc(N2CCCC(C(=O)NCc3ccccc3)C2)n1 (stereo not given)	5.4	28.9*	-5.4	15.5	9.7
O=C(NCc1ccncc1)C1CCN(S(=O)(=O)Cc2ccccc2)CC1	11.5	-0.8	-11.5	2.7	3.6
COc1cc(CNC2CCC(C)C2)cc(OC)c1 (stereo not given)	10.5	12.0	-10.5	89.3*	4.0
CC(C)(C)c1ccc(C(=O)N2CCC(C(=O)NCc3ccncc3)CC2)cc1	-100.0	-5.2	100.0*	93.5*	12.6
SMILES	NFkB transloc pot	EphB4 ephrin blk	IL1B NFkB inh	IL1B cytotox	Candida biofilm
O=C(C(Cc1ccccc1)n1cccc1)N1CCCCCC1 (stereo not given)	4.4	-2.1	-4.4	-38.3	20.6*
COc1ccc(Cc2nn3c(-c4ccccc4Br)nnc3s2)cc1	19.8	2.6	-19.8	-10.2	10.2
O=C(CCl)Nc1cc(-c2ccccc2)nn1-c1ccccc1	16.6	-5.7	-16.6	87.6*	7.3
O=C(c1nc2nc(-c3ccccc3)cc(C(F)(F)F)n2n1)N1CCOCC1	-3.5	-0.2	3.5	27.9	5.4
CCC1CCCCN1C(=O)CSc1nnc(-c2cccs2)o1 (stereo not given)	-97.4	5.5	97.4*	85.7*	-0.8
Clc1cccc(/C=N/Nc2ncnc3ccccc23)c1	9.1	84.6*[fluorescence artefact?]	-9.1	-77.8	.
